Records with an inconclusive call do not appear. Activity calls are given as the source filed them. Unless noted, calls come from the whole dose curve; as a rule, active = well fitted curve in the direction sought with a large enough effect in the repeat runs; inconclusive = weak or mixed curves; inactive = no such curve, though single readings can be large; an effect the other way counts as inactive or inconclusive.
How the values were obtained:
[1] = qHTS assay to identify small molecule agonists of the estrogen receptor alpha (ER-alpha) signaling pathway in the presence of an antagonist - cell viability counter screen (AID 1259386);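 note: series mostly up to about 92 µM; cells exposed to compounds for 22 h at 37 °C before the viability read; nearly all actives have a fitted effect of over 30% in size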
Outline: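 In this counter screen, compound effects on VM7Luc4E2 viability were tested in the presence of the antagonist ICI-182,780 at 10.0nM final. Compounds were dosed at 15 concentrations, exposure lasted 22hr, and the CellTiter-Fluor signal was read.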

[2] = molecular target: Progesterone receptor (Homo sapiens) (UniProt P06401); test: qHTS assay to identify small molecule agonists of the progesterone receptor (PR) signaling pathway (AID 1346784; calls by dose curve; note: nearly all actives have a fitted effect of over 30% in size)
Outline: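 Reporter assay, GripTite PR-UAS-bla HEK 293T cells: 16 hr exposure to DMSO-dissolved compounds at 37C, 5% CO2, in steroid-depleted (2% charcoal-stripped FBS) medium; beta-lactamase measured by FRET fluorescence.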

[3] = molecular target: Progesterone receptor (Homo sapiens) (UniProt P06401); test: qHTS assay to identify small molecule antagonists of the progesterone receptor (PR) signaling pathway (AID 1346795; active = well fitted inhibition curve with a large enough effect in the signal ratio in the repeat runs, not every such curve was filed as active; the % refers to the signal ratio)
Outline: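 Stimulus R5020 at 1 nM final; cells HEK293T PR-UAS-bla; medium with 2% charcoal-stripped FBS; compound exposure 16 hr at 37C, 5% CO2; detection by FRET beta-lactamase substrate, 2 hr, room temperature.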

[4] = qHTS assay to identify small molecule antagonists of the progesterone receptor (PR) signaling pathway - cell viability counter screen (AID 1346798); note: series mostly up to about 92 µM; nearly all actives have a fitted effect of over 50% in size
Outline: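 In the same plates used for the beta-lactamase readout, cell viability of compound- and R5020-treated PR-UAS-bla HEK293T cells (16 hr, 37C) was assessed by CellTiter-Glo luminescence.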

[5] = qHTS assay to identify small molecule antagonists of the TGF-beta/Smad signaling pathway - cell viability counter screen (AID 1346824); note: nearly all actives have a fitted effect of over 50% in size
Outline: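 SBE-bla HEK 293T cells, incubated overnight, then compound plus 0.25 ng/mL TGF-beta1 (stock added) for 5 hr at 37 C. Viability was read in the same wells by CellTiter-Glo luminescence after 30 min at room temperature.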

[6] = qHTS assay to identify small molecule agonists of the TGF-beta/Smad signaling pathway - cell viability counter screen (AID 1346829); note: top concentration of the series differs between compounds; nearly all actives have a fitted effect of over 45% in size
Outline: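 In parallel with the Smad reporter read, viability of HEK 293T cells stably carrying SBE-bla is quantified by ATP luminescence following 5 hr compound treatment.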

[7] = molecular target: Thyrotropin-releasing hormone receptor (Homo sapiens) (UniProt P34981); test: qHTS assay to identify small molecule antagonists of the thyrotropin-releasing hormone receptor (TRHR) signaling pathway (AID 1346877; active = well fitted inhibition curve with a large enough effect in the repeat runs, not every such curve was filed as active; note: series mostly up to about 51 µM)
Outline: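 Kinetic fluorescence (3 min, 1 s resolution) following stimulation with TRH at 1 nM final; HEK293 cells bearing human TRHR; 5 min compound preincubation at RT; concentration-response over 15 points, triplicates.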

[8] = molecular target: Thyrotropin-releasing hormone receptor (Homo sapiens) (UniProt P34981); test: qHTS assay to identify small molecule agonists of the thyrotropin-releasing hormone receptor (TRHR) signaling pathway (AID 1346891; calls by dose curve; note: series mostly up to about 58 µM)
Outline: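 Readout was intracellular calcium fluorescence in TRHR-Hek293 cells. Cells were incubated 18 h, dye-loaded 2 h at 37 °C, and treated with compound in agonist mode.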

[9] = qHTS assay to identify small molecule agonists of the progesterone receptor (PR) signaling pathway - cell viability counter screen (AID 1346799; calls by dose curve; note: nearly all actives have a fitted effect of over 45% in size)
Outline: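 Multiplexed viability read: CellTiter-Glo luminescence, 30 min RT, following LiveBLAzer FRET measurement on PR-UAS-bla HEK293T cells exposed to compounds 16 hr.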

[10] = qHTS assay to identify small molecule agonists of the TGF-beta/Smad signaling pathway (AID 1346859; active = well fitted activation curve with a large enough effect in the signal ratio in the repeat runs, not every such curve was filed as active; the % refers to the signal ratio; note: series mostly up to about 77 µM)
Outline: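 Screening used HEK 293T SBE-bla cells at 4,000/well. Test agents: 5 hr, 37 C. Detection: FRET substrate, 2 hr RT, then excitation 405 nm with emissions at 460 and 530 nm.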

Measured: Potency

Chain of Progesterone receptor (Homo sapiens) (P06401 whole entry, looked up): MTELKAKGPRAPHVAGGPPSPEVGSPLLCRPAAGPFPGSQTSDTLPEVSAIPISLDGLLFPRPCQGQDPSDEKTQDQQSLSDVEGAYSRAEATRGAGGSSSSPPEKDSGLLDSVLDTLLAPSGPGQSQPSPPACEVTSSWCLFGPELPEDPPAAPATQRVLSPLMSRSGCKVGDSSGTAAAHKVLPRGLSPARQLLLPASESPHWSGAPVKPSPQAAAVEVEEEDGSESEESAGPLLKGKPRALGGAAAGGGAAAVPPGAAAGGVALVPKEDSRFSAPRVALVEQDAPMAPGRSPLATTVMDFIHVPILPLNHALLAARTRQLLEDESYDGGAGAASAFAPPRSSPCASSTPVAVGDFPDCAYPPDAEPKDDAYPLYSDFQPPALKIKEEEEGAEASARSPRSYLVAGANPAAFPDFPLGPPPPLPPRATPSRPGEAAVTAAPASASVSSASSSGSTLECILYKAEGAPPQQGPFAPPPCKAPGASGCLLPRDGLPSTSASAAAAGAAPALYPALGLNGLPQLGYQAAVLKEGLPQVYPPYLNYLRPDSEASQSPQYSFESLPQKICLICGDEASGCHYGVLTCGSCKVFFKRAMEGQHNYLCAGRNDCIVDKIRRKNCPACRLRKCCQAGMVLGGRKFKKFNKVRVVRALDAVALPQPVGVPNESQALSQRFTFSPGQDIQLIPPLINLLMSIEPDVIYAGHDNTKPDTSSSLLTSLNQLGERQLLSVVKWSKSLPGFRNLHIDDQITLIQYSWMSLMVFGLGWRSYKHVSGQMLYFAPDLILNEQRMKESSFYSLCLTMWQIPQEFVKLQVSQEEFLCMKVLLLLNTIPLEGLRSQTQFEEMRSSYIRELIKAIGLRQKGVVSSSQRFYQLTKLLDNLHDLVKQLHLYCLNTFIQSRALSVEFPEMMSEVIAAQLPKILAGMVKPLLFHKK
Chain of Thyrotropin-releasing hormone receptor (Homo sapiens) (P34981 whole entry, looked up): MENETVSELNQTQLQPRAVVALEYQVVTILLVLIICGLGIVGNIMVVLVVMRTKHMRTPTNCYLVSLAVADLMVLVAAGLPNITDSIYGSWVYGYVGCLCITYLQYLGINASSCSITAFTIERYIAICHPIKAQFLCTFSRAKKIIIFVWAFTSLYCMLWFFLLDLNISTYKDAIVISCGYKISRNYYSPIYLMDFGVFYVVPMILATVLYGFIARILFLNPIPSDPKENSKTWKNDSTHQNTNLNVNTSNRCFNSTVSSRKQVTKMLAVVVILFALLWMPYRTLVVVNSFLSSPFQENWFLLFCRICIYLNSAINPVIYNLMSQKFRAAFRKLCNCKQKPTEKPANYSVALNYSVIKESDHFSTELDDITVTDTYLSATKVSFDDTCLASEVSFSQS

O=[N+]([O-])c1ccc(CBr)cc1
not listed: [9] | [10]
inactive: all other assays above

CCCCc1c(C)nc(NCC)[nH]c1=O
not listed: [2] | [10]
inactive: all other assays above

O=C1CN2CCOC2(c2ccccc2Cl)c2cc(Cl)ccc2N1 (stereo not drawn)
inactive: [1] | [2] | [4] | [5] | [6]

CC1(C)C(=O)NC(=O)NC1=O
not listed: [3] | [4] | [9]
inactive: all other assays above

CCN(Cc1ccc(Cl)nc1)/C(=C/[N+](=O)[O-])NC
not listed: [3] | [9]
inactive: all other assays above

O=C(CCN1CC1)OCC(CO)(COC(=O)CCN1CC1)COC(=O)CCN1CC1
not listed: [2]
inactive: all other assays above

CCC/C(=N\OCC)C1=C(O)CC(CC(C)SCC)CC1=O (stereo not drawn)
not listed: [3] | [10]
inactive: all other assays above

CC(C(=O)c1ccccc1)N(C)C (stereo not drawn)
not listed: [2] | [7] | [8]
inactive: all other assays above

CCOP(=S)(OCC)Oc1ncn(-c2ccccc2)n1
not listed: [3] | [10]
inactive: all other assays above

Reference: PubChem BioAssay (Tox21)
